This is a sample that favours compounds with a hit; in the whole collection about 17% have one here.
TGFb SMAD3 inh = qHTS for Inhibitors of TGF-b; 1.2% of 410,000 active; HepG2 CAGA-GFP TGF-b/SMAD3 reporter, GFP fluorescence, 18 h; TGF-beta stimulated, 500 pg/mL final; Potency, µM (highest dose often 46.1 µM), for the others: top-dose activity, negative = inhibition, usual class: inhibitors; further: on the % scale 0 is the no-effect control and ±100 the full control effect; nearly all actives have a fitted effect of over 65% in size
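First, reporter cells (HEPG2 CAGA-GFP) rested 2 h at 37 degrees C. Next, compounds were pinned in and TGF-beta added to 500 pg/mL final. After 18 h, GFP was imaged per cell and summed per well.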
HT1080 IDH1KD tx = qHTS for induction of synthetic lethality in tumor cells producing 2HG: qHTS for the HT-1080-IDH1KD cell line; 2% of 360,000 active; HT-1080 IDH1 knockdown viability, ATP luminescence, 48 h; Potency, µM (series often up to 46.1 µM), for inactives: top-dose activity, negative = toxicity, hits mostly cytotoxic; AID 686971, 2013;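 further: 0% = DMSO wells and -100% = cell-free medium wells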
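Viability of IDH1-knockdown HT-1080 fibrosarcoma cells was assessed by CellTiter-Glo after 48 h at 37 °C with titrated compound; concentration-effect curves were classified by fit quality and response size.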
TDP1 cell CPT = qHTS for Inhibitors of human tyrosyl-DNA phosphodiesterase 1 (TDP1): qHTS in cells in presence of CPT; chicken DT40 Tdp1-/-;hTDP1 cells + 20 nM CPT, ATP luminescence, 48 h; Potency, µM (series often up to 46.2 µM), for the others: at the top dose activity change, negative = growth inhibition, hits mostly inhibitors; 12% of 420,000 active; AID 686979, 2013; further: on the % scale 0 is the no-effect control and ±100 the full control effect; nearly all actives have a fitted effect of over 55% in size
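Cell growth measured by CellTiter-Glo luminescence after a minimum 48 h, 37 C compound exposure with 20 nM CPT in Tdp1-knockout DT40 cells stably expressing hTDP1, seeded 400/well; qHTS titration format.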
HT1080NT lethal = qHTS for induction of synthetic lethality in tumor cells producing 2HG: qHTS for the HT-1080-NT fibrosarcoma cell line | HT-1080-NT fibrosarcoma viability, CellTiter-Glo ATP luminescence, 48 h | Potency, µM (top dose mostly 46.1 µM), without a hit: top-dose activity, negative = less viability, actives largely listed as cytotoxic | 1.6% of 360,000 active | AID 686970, 2013;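 further: NT is the 2HG producing partner of a matched IDH1 knockdown line; 0% = DMSO-treated cells and -100% = media-only wells without cells; nearly all actives have a fitted effect of over 55% in size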
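Viability of the 2HG-overproducing fibrosarcoma line after 48 hours of compound exposure at 37 degrees C was determined by luminescence with CellTiter-Glo, and concentration-effect curves were then fitted and categorized.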
HepG2 tox = qHTS for Inhibitors of TGF-b: Cytotox Counterscreen; HepG2 CAGA-GFP viability, ATP luminescence, 18 h; Potency, µM (doses to about 46.1 µM), inactives show top-dose activity change, negative = cytotoxicity, hits mostly cytotoxic; 0.76% of 410,000 active; AID 588856, 2011
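CellTiter-Glo luminescence gave cytotoxicity after 18 hours at 37 degrees C. The cells were HepG2 CAGA-GFP in 1% FBS DMEM, stimulated with 500 pg/mL TGF-beta after compound addition. %Activity was normalised to no-cell wells (complete cell-killing) and DMSO (no toxicity), and curves were fitted and classified.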
DT40 TDP1 no CPT = qHTS for Inhibitors of human tyrosyl-DNA phosphodiesterase 1 (TDP1): qHTS in cells in absence of CPT. AID 686978, 2013. DT40 Tdp1-/- hTDP1 cells, no CPT, ATP luminescence, 48 h. Potency, µM (series often up to 46.2 µM), for inactives: at the highest dose activity change, negative = growth inhibition, hits mostly inhibitors. 15% of 420,000 active; further: on the % scale 0 is the no-effect control and ±100 the full control effect; nearly all actives have a fitted effect of over 55% in size
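Chicken DT40 Tdp1-/- cells complemented with human TDP1, screened without camptothecin (DMSO vehicle only), 400 cells/well. Compounds pin-transferred, cells incubated at 37 °C for at least 48 hr. Growth read as ATP-dependent luminescence (CellTiter-Glo, 30 min at RT).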
* = called active by the depositor; ? = inconclusive; nt = not tested or not shown; [ ] = dose if it differs, or a comment. The call rests on the fitted dose curve; in most records, active means well fitted curve in the direction sought with a large enough effect; inconclusive means small, poorly fitted or top-dose-only effect, or another doubt; inactive means no such curve, though single readings can be large; an effect the other way counts as inactive or inconclusive. Potency means the concentration at half of the fitted maximal effect.

SMILES | TGFb SMAD3 inh | HT1080 IDH1KD tx | TDP1 cell CPT | HT1080NT lethal | HepG2 tox | DT40 TDP1 no CPT
COc1cccc(-c2csc(N3CCN(C(=S)NCC(C)C)CC3)n2)c1 | ? | -11.3% | 18.4µM* | -12.0% | -27.8% | ?
COc1ccc(S(=O)(=O)Nc2cc(-c3cn4ccc(C)cc4n3)ccc2C)cc1OC | -21.1% | nt | 16.4µM* | nt | -23.3% | 16.4µM*
CCO[C@H]1OC(C(=O)N2CCN(Cc3ccccc3)CC2)=C[C@@H](c2coc3ccccc3c2=O)[C@@H]1CCCO | -3.4% | -6.3% | 25.9µM* | -8.4% | -22.8% | 23.1µM*
CC(=O)Nc1cccc(NS(=O)(=O)c2ccc3c(c2)CCC(=O)N3)c1 | 3.3% | 5.9% | -13.9% | -0.1% | -1.7% | -2.1%
O=C(COc1ccc2ccc(=O)oc2c1)NCCCn1ccnc1 | -1.8% | 14.3% | 8.4% | 1.2% | 0.1% | 9.5%
COc1ccc(-n2c(SCc3nc(-c4ccc(C)cc4)no3)nnc2-c2ccncc2)cc1 | ? | nt | -18.9% | nt | -39.4% | -40.5%
CC(C)C[C@@H](CN)NC(=O)c1nc[nH]c1C(=O)N[C@@H](CC(=O)O)C(=O)CNC[C@H](C)NC(=O)c1nc[nH]c1C(=O)N[C@@H](CC(=O)O)C(=O)O | 4.0% | 1.1% | -21.7% | 0.3% | 12.0% | -1.2%
CCC(C(=O)NC1CCCC1)N(C(=O)Cn1nnc(-c2ccc(C)cc2)n1)C1CCCC1 (stereo unspecified) | 4.4% | 17.2% | 25.9µM* | 8.7% | 6.3% | 18.4µM*
COc1cc2c(cc1NC(=O)Nc1ccc(F)cc1)oc1ccccc12 | ? | -9.5% | -15.0% | -7.2% | -15.6% | ?
COc1ccccc1-c1nnc(C2CCN(S(=O)(=O)c3ccc(CC(C)C)cc3)CC2)o1 | ? | nt | ? | nt | -29.7% | ?
CC(C)C(N)c1csc(NC(=O)Nc2ccc(OC(F)(F)F)cc2)n1 (stereo unspecified) | 20µM* | 20.6µM* | ? | 8.2µM* | 20µM* | 23.1µM*
O=C(COc1ccc(Cl)cc1)Nc1cc(S(=O)(=O)N2CCCCC2)ccc1N1CCCCC1 | 4.0% | 16.1% | 2.91µM* | -5.1% | 1.8% | 10.3µM*
COc1ccc(C2CC(=O)N(Cc3cccc(F)c3)c3ccccc3S2)cc1 (stereo unspecified) | ? | nt | nt | nt | -32.4% | nt
COc1ccc(-n2nc3c(N4CCC(C(=O)NCc5ccccc5C)CC4)nnc(C)c3c2C)cc1 | ? | 16.4µM* | 18.4µM* | 14.6µM* | -5.1% | 7.31µM*
COc1ccc(CCC(=O)NCc2cccc(C(F)(F)F)c2)cc1 | 2.0% | -3.7% | -5.3% | 0.8% | -68.9% | -4.1%
CC1=Nc2ccccc2/C1=C/c1c(C)[nH]c2ccccc12 | ? | ? | ? | ? | -22.6% | 16.4µM*
C/C(=N\NC(=O)CN1CCN(Cc2ccccc2)CC1)c1cccs1 | -1.1% | 7.2% | -8.9% | -0.5% | -8.8% | 2.8%
Cc1cc(Nc2ccc(F)cc2)nc(N)n1 | -17.2% | 8.0% | -11.2% | -4.8% | 3.4% | -2.7%
CC(C)OCCCNC(=O)c1c(N)n(/N=C/c2ccccn2)c2nc3ccccc3nc12 | 1.0% | 8.6% | ? | 21.7% | 0.7% | 23.1µM*

Screening results deposited in PubChem BioAssay by National Center for Advancing Translational Sciences (NCATS).
